# Assay results as given in paper PMC5540273 (PLoS ONE, 2017).
# Read-outs that look alike come from different tables or passages of the source.
# Columns and labels:
# [1] = system: EPHA7; conditions: concentration: 1 μM, replicates: in singlicate; n = 1
# [2] = system: EPHA8; conditions: concentration: 1 μM, replicates: in singlicate; n = 1
# [3] = system: EPHB1; conditions: concentration: 1 μM, replicates: in singlicate; n = 1
# [4] = system: EPHB2; conditions: concentration: 1 μM, replicates: in singlicate; n = 1
# [5] = system: EPHB3; conditions: concentration: 1 μM, replicates: in singlicate; n = 1
# [6] = system: EPHB4; conditions: concentration: 1 μM, replicates: in singlicate; n = 1
# [7] = system: EPHB6; conditions: concentration: 1 μM, replicates: in singlicate; n = 1
# [8] = system: ERBB2; conditions: concentration: 1 μM, replicates: in singlicate; n = 1
# [9] = system: ERBB3; conditions: concentration: 1 μM, replicates: in singlicate; n = 1
# [10] = system: ERBB4; conditions: concentration: 1 μM, replicates: in singlicate; n = 1
# [11] = system: T1, ERK1; conditions: concentration: 1 μM, replicates: in singlicate; n = 1
# T1 construct: gene MAPK3
# [12] = system: T2, ERK2; conditions: concentration: 1 μM, replicates: in singlicate; n = 1
# T2 construct: gene MAPK1
# [13] = system: T3, ERK3; conditions: concentration: 1 μM, replicates: in singlicate; n = 1
# T3 construct: gene MAPK6
# [14] = system: T4, ERK4; conditions: concentration: 1 μM, replicates: in singlicate; n = 1
# T4 construct: gene MAPK4
# [15] = system: T5, ERK5; conditions: concentration: 1 μM, replicates: in singlicate; n = 1
# T5 construct: gene MAPK7
# [16] = system: T6, ERK8; conditions: concentration: 1 μM, replicates: in singlicate; n = 1
# T6 construct: gene MAPK15
# [17] = system: ERN1; conditions: concentration: 1 μM, replicates: in singlicate; n = 1
# [18] = system: T7, FAK; conditions: n = 1
# T7 construct: gene PTK2
# [19] = system: FER; conditions: concentration: 1 μM, replicates: in singlicate; n = 1
# [20] = system: FES; conditions: concentration: 1 μM, replicates: in singlicate; n = 1
# [21] = concentration: 1 μM, replicates: in singlicate
# 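Also: KINOMEscan kinase panel screen.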
smiles,measurement,setting,value
O=C(O)C(F)(F)F.O=c1[nH]ccc2nc(N[C@@H]3CCNC3)nc(Nc3ccc4c(c3)S(=O)(=O)CC4)c12 [GSK2181306],%Inh,[1],27%
same,%Inh,[2],24%
same,%Inh,[3],9%
same,%Inh,[4],0%
same,%Inh,[5],5%
same,%Inh,[6],8%
same,%Inh,[7],19%
same,%Inh,[8],8%
same,%Inh,[9],0%
same,%Inh,[10],0%
same,%Inh,[11],55%
same,%Inh,[12],61%
same,%Inh,[13],78%
same,%Inh,[14],28%
same,%Inh,[15],17%
same,%Inh,[16],5%
same,%Inh,[17],39%
same,%Inh,[18]; [21],84%
same,%Inh,[19],75%
same,%Inh,[20],16%
CS(=O)(=O)c1cccc(CNc2nc(Nc3ccc4c(c3)CCC(=O)N4)ncc2C(F)(F)F)c1,%Inh,[1],0%
same,%Inh,[2],0%
same,%Inh,[3],0%
same,%Inh,[4],0%
same,%Inh,[5],0%
same,%Inh,[6],0%
same,%Inh,[7],21%
same,%Inh,[8],45%
same,%Inh,[9],0%
same,%Inh,[10],3%
same,%Inh,[11],0%
same,%Inh,[12],17%
same,%Inh,[13],0%
same,%Inh,[14],0%
same,%Inh,[15],15%
same,%Inh,[16],90%
same,%Inh,[17],0%
same,%Inh,[18]; 1 µM,100%
same,%Inh,[19],0%
same,%Inh,[20],12%
N#Cc1cnc2cc(-c3cnc(CNCCN4CCOCC4)s3)ccc2c1Nc1ccc(Oc2ccccc2)cc1 [GW664114],%Inh,[1],0%
same,%Inh,[2],25%
same,%Inh,[3],0%
same,%Inh,[4],7%
same,%Inh,[5],10%
same,%Inh,[6],10%
same,%Inh,[7],21%
same,%Inh,[8],79%
same,%Inh,[9],100%
same,%Inh,[10],100%
same,%Inh,[11],0%
same,%Inh,[12],0%
same,%Inh,[13],0%
same,%Inh,[14],48%
same,%Inh,[15],0%
same,%Inh,[16],0%
same,%Inh,[17],21%
same,%Inh,[18]; [21],0%
same,%Inh,[19],82%
same,%Inh,[20],94.9%
COC(=O)Nc1nc2ccc(Oc3ccc(CC(=O)Nc4cc(C(F)(F)F)ccc4F)cc3)cc2[nH]1 [GW680903],%Inh,[1],9%
same,%Inh,[2],64%
same,%Inh,[3],32%
same,%Inh,[4],26%
same,%Inh,[5],9%
same,%Inh,[6],20%
same,%Inh,[7],22%
same,%Inh,[8],30%
same,%Inh,[9],12%
same,%Inh,[10],7%
same,%Inh,[11],0%
same,%Inh,[12],0%
same,%Inh,[13],0%
same,%Inh,[14],7%
same,%Inh,[15],0%
same,%Inh,[16],0%
same,%Inh,[17],0%
same,%Inh,[18]; [21],0%
same,%Inh,[19],0%
same,%Inh,[20],0%
COc1cc(Nc2ccnc3cc(-c4ccncc4)ccc23)cc(OC)c1OC.Cl [GW494610],%Inh,[1],0%
same,%Inh,[2],99.2%
same,%Inh,[3],74%
same,%Inh,[4],57%
same,%Inh,[5],0%
same,%Inh,[6],50%
same,%Inh,[7],98%
same,%Inh,[8],49%
same,%Inh,[9],50%
same,%Inh,[10],5%
same,%Inh,[11],0%
same,%Inh,[12],0%
same,%Inh,[13],5%
same,%Inh,[14],0%
same,%Inh,[15],0%
same,%Inh,[16],22%
same,%Inh,[17],10%
same,%Inh,[18]; [21],0%
same,%Inh,[19],26%
same,%Inh,[20],0%
CN(c1ccc2c(c1)nc(NCc1ccccc1)n2C)c1ccnc(Nc2ccc(CS(C)(=O)=O)cc2)n1.Cl [GW811603],%Inh,[1],20%
same,%Inh,[2],47%
same,%Inh,[3],0%
same,%Inh,[4],0%
same,%Inh,[5],0%
same,%Inh,[6],2%
same,%Inh,[7],87%
same,%Inh,[8],35%
same,%Inh,[9],28%
same,%Inh,[10],17%
same,%Inh,[11],0%
same,%Inh,[12],3%
same,%Inh,[13],0%
same,%Inh,[14],0%
same,%Inh,[15],1%
same,%Inh,[16],6%
same,%Inh,[17],1%
same,%Inh,[18]; [21],23%
same,%Inh,[19],4%
same,%Inh,[20],0%
O=C(Nc1n[nH]c2nc(-c3cccc(O)c3)ccc12)C1CC1 [SB-711805],%Inh,[1],11%
same,%Inh,[2],30%
same,%Inh,[3],14%
same,%Inh,[4],0%
same,%Inh,[5],1%
same,%Inh,[6],5%
same,%Inh,[7],48%
same,%Inh,[8],0%
same,%Inh,[9],0%
same,%Inh,[10],0%
same,%Inh,[11],0%
same,%Inh,[12],0%
same,%Inh,[13],0%
same,%Inh,[14],0%
same,%Inh,[15],47%
same,%Inh,[16],42%
same,%Inh,[17],0%
same,%Inh,[18]; [21],0%
same,%Inh,[19],36%
same,%Inh,[20],0%
COc1cccc(NC(=O)NCCNc2ccnc(Nc3ccc(F)cc3)n2)c1 [GSK1379879],%Inh,[1],0%
same,%Inh,[2],2%
same,%Inh,[3],5%
same,%Inh,[4],0%
same,%Inh,[5],8%
same,%Inh,[6],19%
same,%Inh,[7],14%
same,%Inh,[8],39%
same,%Inh,[9],24%
same,%Inh,[10],20%
same,%Inh,[11],0%
same,%Inh,[12],0%
same,%Inh,[13],4%
same,%Inh,[14],25%
same,%Inh,[15],0%
same,%Inh,[16],0%
same,%Inh,[17],0%
same,%Inh,[18]; [21],0%
same,%Inh,[19],8%
same,%Inh,[20],0%
CC(C)NCC(Cc1ccccc1)NC(=O)c1cc(Br)c(-c2ccnc3[nH]ccc23)s1.Cl.Cl (stereo not drawn) [GSK1383281],%Inh,[1],0%
same,%Inh,[2],0%
same,%Inh,[3],16%
same,%Inh,[4],0%
same,%Inh,[5],2%
same,%Inh,[6],2%
same,%Inh,[7],6%
same,%Inh,[8],16%
same,%Inh,[9],0%
same,%Inh,[10],10%
same,%Inh,[11],11%
same,%Inh,[12],0%
same,%Inh,[13],0%
same,%Inh,[14],0%
same,%Inh,[15],0%
same,%Inh,[16],2%
same,%Inh,[17],0%
same,%Inh,[18]; [21],20%
same,%Inh,[19],0%
same,%Inh,[20],0%
